About 79,000 compounds went through this panel and 15% of them were active in at least one assay; those are over-represented in the sample as a whole. Rule as the data show it: active = growth inhibition above about 70%; inactive = the rest.
Legend:
[1] = NCI Yeast Anticancer Drug Screen. Data for the rad50 strain (AID 155);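 also: 0% = growth of vehicle-only cultures of the same strain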; conditions: S. cerevisiae rad50 strain growth inhibition; at 50.0 µM; active compounds read high
Method in brief: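 Relative growth inhibition (compound vs vehicle) was measured in yeast with a defined repair-gene alteration.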

[2] = NCI Yeast Anticancer Drug Screen. Data for the mec2-1 strain (AID 157); conditions: S. cerevisiae mec2-1 strain, at 50.0 µM, active compounds read high
Method in brief: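 Growth inhibition is read against vehicle-treated controls after compound exposure of the mec2-1 yeast strain, which is defective in DNA damage repair or cell cycle control.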

[3] = NCI Yeast Anticancer Drug Screen. Data for the sgs1 mgt1 strain (AID 161);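 also: 0% = growth of cultures given vehicle only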; conditions: S. cerevisiae sgs1 mgt1 strain, at 50.0 µM, active compounds read high
Method in brief: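 Growth of a repair-deficient yeast mutant was monitored after compound treatment and expressed as inhibition relative to vehicle-treated cultures.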

[4] = NCI Yeast Anticancer Drug Screen. Data for the cln2 rad14 strain (AID 165);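 also: 0% = growth equal to vehicle treated cultures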; conditions: S. cerevisiae cln2 rad14 strain, at 50.0 µM, active compounds read high
Method in brief: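 Growth inhibition, relative to vehicle-treated controls, is the read-out. The test organism is a yeast strain with defined genetic alterations, cln2 rad14.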

[5] = NCI Yeast Anticancer Drug Screen. Data for the bub3 strain (AID 167); conditions: S. cerevisiae bub3 mutant strain, at 50.0 µM, active compounds read high
Method in brief: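 Screening used yeast with an engineered genetic alteration affecting cell cycle control. Compound-exposed cultures were compared with vehicle cultures, and reduced growth was taken as inhibition.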

[6] = NCI Yeast Anticancer Drug Screen. Data for the mlh1 rad18 strain (AID 175); conditions: S. cerevisiae mlh1 rad18 strain growth inhibition; at 50.0 µM; active compounds read high
Method in brief: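 Cells of a genetically altered yeast strain, deficient in DNA damage repair, were treated with compound. Their growth was then compared with that of vehicle-treated cultures to give inhibition.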

Measured: growth inhibition

Nc1nc(N)c(N=Nc2ccc(Cl)cc2)c(=O)[nH]1
inactive: [1] 19.9% | [2] -20.6% | [3] -26.1% | [4] 23.1% | [5] 5.35% | [6] 13.7%

C[n+]1cc(I)cc2ccccc21
inactive: [1] 3.85% | [2] -3.45% | [3] -9.55% | [4] -0.2% | [5] 4.05% | [6] 5.05%

CCn1c(=O)c(C#N)c2n(CC)c3ccccc3n2c1=O
inactive: [1] 39.5% | [2] 13.8% | [3] 19.4% | [4] 10.2% | [5] 20.9% | [6] 30%

CC(=O)c1c(-c2ccccc2)noc1C
inactive: [1] 7.35% | [2] -7.35% | [3] -7.55% | [4] -37.4% | [5] -12.8% | [6] -1.4%

CCC(C)CCC(=O)C(C)C(=O)O (centres undefined)
inactive: [1] 5.7% | [2] 3.1% | [3] 3.45% | [4] -11.3% | [5] 4.45% | [6] 0.5%

COC1(OC)C=NNc2nccn21
inactive: [1] 2.05% | [2] -2.5% | [3] 3.3% | [4] 19.6% | [5] -5.9% | [6] -5.3%

CC(C)(CCN(CC(=O)O)CC(=O)O)[N+](=O)[O-]
inactive: [1] -16.1% | [2] -3.1% | [3] 3.65% | [4] -69.8% | [5] 6.05% | [6] -21.5%

Cc1cc2c(=O)cc(-c3ccc(Cl)cc3Cl)oc2c(C(=O)O)c1C
inactive: [1] -19.6% | [2] 10.9% | [3] 9% | [4] 23.6% | [5] 11.6% | [6] 29.5%

CC(=O)N(C(C)=O)N1C(=O)C2C3C=CC(C4CC34)C2C1=O (centres undefined)
inactive: [1] 30.2% | [2] 17% | [3] 15.8% | [4] 19.6% | [5] 2.95% | [6] 23.4%

CC1(C)c2ccccc2C(=O)C12CCC(=O)CC2
inactive: [1] 9.2% | [2] -3.4% | [3] 18.8% | [4] 26.4% | [5] 18.9% | [6] 17.5%

O=C(Nc1ccccc1-c1nn(CO)c(=S)n(CO)c1=O)C(F)(F)F
inactive: [1] 40.2% | [2] 23.9% | [3] 43.2% | [4] 12.6% | [5] -22.6% | [6] 20.2%

OCC1OC(OC2CC3C(OC4OC(CO)C(O)C(O)C4O)CC(O)CC3OC2c2ccc(O)cc2)C(O)C(O)C1O (centres undefined)
inactive: [1] 18.1% | [2] 16.2% | [3] 21% | [4] 14.5% | [5] 11.8% | [6] 16.1%

Cc1cc(=O)n(-c2ccc([N+](=O)[O-])cc2)c(C)c1C(=O)O
inactive: [1] 3.25% | [2] -2.4% | [3] 4.85% | [4] -0.15% | [5] 7.9% | [6] -1.65%

CCOC(=O)c1ccc(=O)n2c1[nH]c1ccccc12
inactive: [1] 9.05% | [2] -5.65% | [3] -15.5% | [4] -0.45% | [5] -2.75% | [6] -5.45%

Cc1ccc(C(=O)/C=C(\C(=O)c2ccccc2)c2ccccc2)cc1C
inactive: [1] 12.5% | [2] 14.8% | [3] 1.85% | [4] 11.7% | [5] 11.3% | [6] 9.65%

O=C(N/N=C/c1ccccc1)c1c(F)c(F)c(F)c(F)c1F
inactive: [1] -27.6% | [2] 9% | [3] -32.9% | [4] 12.2% | [5] 0.6% | [6] 0.6%

c1ccc(Cc2ncc(-c3ccccc3)cc2-c2ccccc2)cc1
inactive: [1] -19.4% | [2] -14.8% | [3] 3.1% | [4] 3.65% | [5] 7.3% | [6] 4.2%

CC(=O)C1CCC2C3CC=C4CC(O)CCC4(C)C3CCC12C (centres undefined)
inactive: [1] 26.4% | [2] 18.4% | [3] 23.8% | [4] 45.3% | [5] 37% | [6] 46.6%

c1ccc(C2=NN3CN(N2)c2ccccc2OCCCOc2ccccc23)cc1
inactive: [1] -25.2% | [2] 2.05% | [3] -5.55% | [4] 12.8% | [5] 18.3% | [6] 6.25%

CC(=O)N(C)Nc1ccccc1
inactive: [1] 2.45% | [2] -10.7% | [3] 17.9% | [4] -7.4% | [5] 19.7% | [6] -17.6%

CNc1ncnc2n[nH]nc12
inactive: [1] -10.7% | [2] -0.35% | [3] -12.1% | [4] -23% | [5] -11.6% | [6] 3.45%

COc1ccccc1NC(=S)N1CCC(CCCC2CCN(C(=S)Nc3ccccc3OC)CC2)CC1
inactive: [1] -30.3% | [2] -22.9% | [3] -9.75% | [4] -11.8% | [5] -20.9% | [6] -13.2%

COC(=O)C(=O)CC(=O)CCn1ncc(Cl)c(Cl)c1=O
inactive: [1] -14.3% | [2] -25.4% | [3] -1.3% | [4] 6.45% | [5] -13.6% | [6] -17.7%

CSc1ccc(NC(=S)NN(C)C)cc1
inactive: [1] -22.9% | [2] -25.3% | [3] -15.2% | [4] 9.35% | [5] 1.4% | [6] -7.65%

COc1ccc(NC(=O)/C(Cc2cc(=O)oc3cc(O)ccc23)=N\NC(C)(C)C)c(OC)c1
inactive: [1] -4.4% | [2] 2.8% | [3] 9.3% | [4] 4% | [5] -1.8% | [6] 7.3%

CC1CCc2[nH]nc(CC3CC(=O)NC(=O)C3)c2C1 (centres undefined)
inactive: [1] 15.9% | [2] -2.2% | [3] 10.8% | [4] 27.2% | [5] -7.35% | [6] 3.7%

Cc1ccc(S(=O)(=O)CCC(=O)c2ccccc2)cc1
inactive: [1] 9.3% | [2] 16% | [3] 0.95% | [4] 1.3% | [5] 3.25% | [6] 14.6%

COc1ccc(OC)c(C2=CCCCCC2)c1
inactive: [1] 7.6% | [2] -6.15% | [3] 3.1% | [4] -22.1% | [5] -7.85% | [6] 13.5%

O=c1[nH]c(-c2ccccc2)nc2cc([N+](=O)[O-])c(/C(Cl)=C/c3ccccc3)cc12
inactive: [1] 28.8% | [2] 14.4% | [3] 13.8% | [4] 12.1% | [5] -1% | [6] 33.8%

NC(N)=NC(N)=Nc1c(F)c(F)c(F)c(F)c1F
inactive: [1] -17.4% | [2] -33.1% | [3] -11.8% | [4] -14.5% | [5] -3.6% | [6] -20.6%

CCN(CC)CCCOC(c1ccccc1)c1ccc(Cl)cc1 (centres undefined)
inactive: [1] 17.8% | [2] 16.9% | [3] 46.5% | [4] 41.9% | [5] 1.1% | [6] 26.1%

CC(=O)n1[nH]c(=O)c2ncccc2c1=O
inactive: [1] 2.75% | [2] 7.6% | [3] 9.45% | [4] -6.6% | [5] -8.45% | [6] 9%

CC(=O)OC1CCC2(C)OC(=O)CC2C1 (centres undefined)
inactive: [1] 2.2% | [2] 8.55% | [3] 6.9% | [4] -41.9% | [5] 9.6% | [6] 1.4%

CCCCC(C)C(=O)CC(SCC)c1ccc(Cl)c(Cl)c1 (centres undefined)
inactive: [1] 19.6% | [2] -26.9% | [3] 17.3% | [4] -12.4% | [5] 8.2% | [6] -0.95%

O=C1CC2(CCN(Cc3ccccc3)CC2)C(=O)N1N1CCCCC1
inactive: [1] 50.9% | [2] 33.3% | [3] 57.8% | [4] 41.9% | [5] 43.8% | [6] 50.4%

COc1ccc(C(=O)/C=C/c2ccncc2)cc1OC
inactive: [1] 41.8% | [2] 38.4% | [3] 51.5% | [4] 5.55% | [5] 32.5% | [6] 36.9%

COc1cc(OC)c2c(=O)cc(-c3ccc(OC)c(OC)c3OC)oc2c1
inactive: [1] -31.8% | [2] -23.6% | [3] -30.1% | [4] -2.3% | [5] -18.4% | [6] -40.5%

CC(C)N1C(=O)c2ccccc2C1=O
inactive: [1] 26.8% | [2] 22.1% | [3] 14.7% | [4] 19.8% | [5] 15.1% | [6] 14.3%

C1CCN(c2nsc(N3CCCCC3)n2)CC1
inactive: [1] -13.7% | [2] -5.15% | [3] 2.95% | [4] -52.1% | [5] -14.6% | [6] 18.2%

— PubChem BioAssay (NCI)
